PubChem BioAssay (NCI)
“And” between values parts separate entries of the source, which are not always exact repeats. Equal entries are not always repeated. About 83,000 compounds went through this panel and 20% of them were active in at least one assay; those are over-represented in the sample as a whole.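 A percent growth of 40 corresponds to 60% growth inhibition; 0 means no net growth; -100 means all cells died. Active threshold: below 10.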

Assays:
Experiment in all cases: NCI-60 one-dose screen, 48 h (100 = growth as untreated, 0 = no growth, -100 = all killed)
Settings in all cases: 10 µM unless noted
[1] = system: SR leukemia
[2] = system: RPMI-8226 leukemia
[3] = system: OVCAR-8 ovarian
[4] = system: OVCAR-5 ovarian
[5] = system: OVCAR-4 ovarian
[6] = system: SK-OV-3 ovarian
[7] = system: IGROV1 ovarian
[8] = system: OVCAR-3 ovarian
[9] = system: HS 578T breast
[10] = system: NCI/ADR-RES ovarian
[11] = system: T-47D breast
[12] = system: BT-549 breast
[13] = system: MDA-MB-435 melanoma
[14] = system: SW-620 colon
[15] = system: MCF7 breast
[16] = system: HCT-116 colon
[17] = system: HCC-2998 colon
[18] = system: KM12 colon

Measured: growth

CCCCOC1NC(=O)NC(=O)C1(F)C(=O)OCC (configuration not stated)
inactive: [1] 37.9% | [2] 71.8% and 53.1% | [3] 89.6% and 66.6% | [4] 96.5% and 91.9% | [5] 98.9% and 75.8% | [6] 91.7% and 81.6% | [7] 103% and 87.6% | [8] 77.3% and 65.7% | [9] 101% and 115% | [10] 93.7% and 77.1% | [11] 80.5% and 74.7% | [12] 57.3% and 59.5% | [13] 56.9% and 53.4% | [14] 94.6% and 76.7% | [15] 46.6% and 27.8% | [16] 64.5% and 43.6% | [17] 45.5% and 26.1% | [18] 60.2% and 49.4%

CCCCC/C(C)=N\NC(N)=S
inactive: [1] 86.9% | [2] 70.9% | [3] 65.3% | [4] 103% | [5] 67.8% | [6] 98.9% | [7] 89.7% | [8] 43.4% | [9] 87.6% | [10] 48.8% | [11] 33.6% | [12] 96.7% | [13] 84.4% | [14] 67.5% | [15] 19.6% | [17] 97.8% | [18] 93.5%

Cc1cc2ccccc2c2cc3ccccc3cc12
inactive: [1] 40.8% | [2] 105% | [3] 98.9% | [4] 86.9% | [5] 94.5% | [6] 90.6% | [7] 61.8% | [8] 100% | [9] 95.2% | [10] 98.8% | [11] 48% | [12] 93.7% | [13] 100% | [15] 33.8% | [16] 93.8% | [17] 92.5% | [18] 82.1%

CCOC(=O)C1=CC(=O)CC(C)(C)O1
inactive: [1] 82.1% and 114% | [2] 92.8% and 111% | [3] 114% and 106% | [4] 110% and 101% | [5] 128% and 117% | [6] 108% and 114% | [7] 103% and 120% | [8] 118% and 96.9% | [9] 117% | [10] 96.9% and 110% | [11] 110% and 107% | [12] 99.2% and 117% | [13] 119% and 111% | [15] 109% | [16] 96.8% and 110% | [17] 102% and 108% | [18] 107% and 76.9%

CCC/C(=N/NC(N)=O)c1ccco1
inactive: [1] 96.1% | [2] 95.2% | [3] 98% | [4] 91.2% | [5] 102% | [6] 91.6% | [7] 104% | [8] 117% | [9] 97.5% | [10] 100% | [11] 72.6% | [12] 97.4% | [13] 106% | [15] 92.1% | [16] 99.7% | [17] 104% | [18] 103%

O=C(c1ccc(Cl)cc1)C1C(c2ccccc2)C1[N+](=O)[O-] (configuration not stated)
inactive: [1] 78% | [2] 96.3% | [3] 99% | [4] 109% | [5] 99% | [6] 105% | [7] 103% | [8] 97.8% | [9] 96% | [10] 99.7% | [11] 89.3% | [12] 99.3% | [13] 114% | [15] 96% | [17] 96.9% | [18] 97.9%
